Non-standard residues stand in square brackets, D forms with d. Residues, ends and D or L forms follow the SMILES beside them. *: point of attachment. Butanoyl(4-(4-HOPh)) = O=C(CCCc1ccc(O)cc1)*
Legend:
Type in all cases: functional
[1] = system: Plasmodium falciparum; assay: GSK_TCMDC: Inhibition of Plasmodium falciparum 3D7 in whole red blood cells, using parasite LDH activity as an index of growth. Test compounds present at 2uM
[2] = system: Plasmodium falciparum; assay: GSK_TCMDC: Inhibition of Plasmodium falciparum Dd2 in whole red blood cells, using parasite LDH activity as an index of growth. Test compounds present at 2uM
[3] = system: HepG2; assay: GSK_TCMDC: Percent inhibition of human HepG2 cell line. Test compounds present at 10uM.

Structure (SMILES) | Inhibition [1] | Inhibition [2] | Inhibition [3]
COc1ccc(-c2cncc3ccc(C(=O)NCCCn4ccnc4)nc23)cc1 | 95% | 99% | 28%
COc1cc2ccccc2c(CON2C(=N)N=C(N)NC2(C)C)c1OC.Cl | 96% | 10% | 2%
CC(C)CCN1CCCN(Cc2ccc(C(=O)Nc3ccc(F)c(F)c3)cc2)CC1.O=C(O)C(F)(F)F | 88% | 27% | 36%
O=C(Nc1ccc(OC2CCN(Cc3ccsc3)CC2)c(Cl)c1)c1ccco1.O=C(O)C(F)(F)F | 87% | 85% | 7%
Cc1ccc2nc3ccccc3c(NCCN3CCN(C)CC3)c2c1.Cl | 100% | 6% | 19%
CCCCCCCCNCc1c(O)ccc2ccccc12.Cl | 99% | 94% | 0%
O=C(NCC(=O)N1CCC[C@H]1C(=O)O)[C@@H](Cc1ccccc1)NC(=O)[C@@H]1CCCN1C(=O)CCCc1ccc(O)cc1 ({Butanoyl(4-(4-HOPh))}-P[dF]GP-OH) | 81% | 1% | 1%
O=C(CNc1ccc(Cl)c(S(=O)(=O)N2CCCC2)c1)Nc1ccc(Br)cc1F | 99% | 97% | 18%
Cc1cccc2nc(-c3ccc(-c4ccc(NC(=O)c5cncn5C)cc4)s3)[nH]c12 | 100% | 30% | 49%
Cc1ccc(CN2CCCN(Cc3cccc(NC(=O)c4cc5ccccc5s4)c3)CC2)cc1.O=C(O)C(F)(F)F | 87% | 28% | 32%
